A short description of assay [1]: qHTS RealTime-Glo MT Cell Viability Assay in HepG2 cells - 24 hour (AID 1224867). Note: nearly all actives have a fitted effect of over 50% in size. The essentials:
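HepG2 suspension premixed with RealTime-Glo reagents is plated at 600 cells per well and left 5 h at 37 C/5% CO2. Compounds in DMSO then go in, and bioluminescence reflecting viable cell number is recorded over 40 h.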
(qHTS replaces the single test concentration by a dilution series.)

The nature of assay [2]: qHTS RealTime-Glo MT Cell Viability Assay in HepG2 cells - 40 hour (AID 1224870). Note: nearly all actives have a fitted effect of over 50% in size. The essentials: (§1)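 HepG2 cells (600/well) mixed with RealTime-Glo MT reagent, settled 5 h at 37 C/5% CO2 before compound addition. Nonlytic NanoLuc luminescence from viable-cell prosubstrate reduction read repeatedly during 40 h treatment at 37 C.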
Assay [3] is described as follows: qHTS RealTime-Glo MT Cell Viability Assay in HEK293 cells - 16 hour (AID 1224872). Note: top concentration of the series differs between compounds; nearly all actives have a fitted effect of over 50% in size. In outline: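 Reads taken at 0, 8, 16, 24, 32 and 40 h from the same wells. HEK293 cells (600/well) carried RealTime-Glo reagents from seeding, with compound added after a 5 h settle at 37 C.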
The nature of assay [4]: qHTS RealTime-Glo MT Cell Viability Assay in HepG2 cells - 8 hour (AID 1224873). Note: nearly all actives have a fitted effect of over 55% in size. In outline: as §1
Assay [5] can be described thus: qHTS RealTime-Glo MT Cell Viability Assay in HEK293 cells - 40 hour (AID 1224874). Note: nearly all actives have a fitted effect of over 50% in size. Note: potency is the fitted concentration of half-maximal effect. The following applies: RealTime-Glo luminescence; max response: stronger effect = lower value. In outline:
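qHTS format; HEK293 cells with NanoLuc/prosubstrate reagent, 37 C/5% CO2 for 5 h pre-dosing; compounds 23 nL in DMSO; luminescence at each time point reflects viable cells.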

The nature of assay [6]: A CellTox Green Cytotoxicity Assay to monitor cytotoxicity in HEK293 cells - 24 hour (AID 1224875). Note: series mostly up to about 77 µM; nearly all actives have a fitted effect of over 45% in size. In outline:
(§2)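 Each value comes from one timepoint of a single continuous run in which HEK293 cells with CellTox Green were exposed to compound for up to 40 h at 37 C, dye fluorescence rising with cell death.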

Assay [7] can be described thus: A CellTox Green Cytotoxicity Assay to monitor cytotoxicity in HepG2 cells - 16 hour (AID 1224876). Note: nearly all actives have a fitted effect of over 45% in size. Note: potency is the fitted concentration of half-maximal effect. In outline:
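Continuous culture of HepG2 cells with a membrane-impermeant DNA dye; rising fluorescence marks dead cells. Compound exposure lasted up to 40 h at 37 C, with reads every 8 h from 0 h.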

The nature of assay [8]: A CellTox Green Cytotoxicity Assay to monitor cytotoxicity in HEK293 cells - 0 hour (AID 1224869). Note: nearly all actives have a fitted effect of over 50% in size. In outline: as §2
A short description of assay [9]: A CellTox Green Cytotoxicity Assay to monitor cytotoxicity in HEK293 cells - 40 hour (AID 1224871). Note: nearly all actives have a fitted effect of over 45% in size. The essentials: as §2

The structures appear in SMILES notation. Values without a mark were called inactive. Results filed as inconclusive are left out. Active and inactive are the calls of the source. Calls come from the whole dose curve; as a rule, active = well fitted curve in the direction sought with a large enough effect in the repeat runs; inconclusive = weak or mixed curves; inactive = no such curve, though single readings can be large; an effect the other way counts as inactive or inconclusive.
% is set by controls: 0 for no effect and ±100 for the full control effect.

As to `O=NN(CCCl)C(=O)NC1CCCCC1`, the result in assay [1], in assay [2] and in assay [4] was inactive. Also, the Potency entry in assay [3], in [6] and in assay [7] was “inactive” each time. The max response in assay [5] was 1.88%.
`c1ccc(B(c2ccccc2)c2ccccc2)cc1`: the call in [1], in assay [2] and in assay [4] was inactive. The Potency result in assay [8] and in assay [7] was “inactive” each time.
With `CCCCOC(=O)[C@H](C)O`, the compound was called inactive in [1] and in [4]. The Potency result in assay [8], in assay [9], in assay [3] and in [7] was “inactive” each time. Also, the max response in assay [5] is 1.9%.
In the case of `CCCCCCCCCCCCCBr`, the compound was called inactive in assay [1], in assay [2] and in [4]. The Potency result in assay [8] and in assay [7] was “inactive” throughout.
With `O=C(O)c1cc2ccccc2nc1C(=O)O`, the compound was called inactive in assay [1], in [2] and in assay [4]. The Potency result in assay [3], in assay [6] and in [7] was “inactive” in each case. For the same compound, in assay [5], the max response was -2.29%.
Take `C=C(C)c1cccc(C(C)(C)N=C=O)c1`: the compound was called inactive in [1] and in [4]. In addition, the Potency entry in assay [8], in assay [9], in assay [3], in [6] and in [7] was “inactive” in each case. Besides, the max response in assay [5] was 3.52%.
Consider `O=C=NCC1CCCC(CN=C=O)C1` (stereo not given), for which the compound was classed as inactive in assay [1], in assay [2] and in assay [4]. For the same compound, the Potency entry in assay [8], in assay [3], in [6] and in assay [7] was “inactive” each time. The max response in assay [5] is 1.36%.
For `C=C(C)[C@@H]1CC=C(C)C(=O)C1`, the call in assay [1], in assay [2] and in [4] was inactive. The Potency entry in assay [8], in assay [9], in assay [6] and in assay [7] was “inactive” throughout. Also, in assay [5], the max response was -8.2%.
For the compound `CN(C)CC/C=C1/c2ccccc2COc2ccc(CC(=O)O)cc21`, the Potency entry in assay [9], in assay [6] and in assay [7] was “inactive” each time.
For `O=C(O)CNC(=O)CNC(=O)CNC(=O)CSC(=O)c1ccccc1`, the result in assay [1], in assay [2] and in [4] was inactive. In addition, the Potency result in assay [9], in [6] and in assay [7] was “inactive” throughout. For the same compound, the max response in [5] was 6.64%.
Regarding `CC(=O)CC(=O)OC(C)(C)C`, the compound was called inactive in assay [1], in assay [2] and in [4]. The Potency entry in [9], in assay [3], in assay [6] and in assay [7] was “inactive” each time. The max response in assay [5] was 1.26%.
For `O=C(CN1CCNCC1)NC1CCCCC1`, the call in [1], in [2] and in [4] was inactive. The Potency entry in assay [8], in assay [9], in assay [6] and in assay [7] was “inactive” in each case. For the same compound, the max response in [5] is 0.0212%.
Turning to `CC(C)Cn1cnc2c1c(=O)n(C)c(=O)n2C`, the call in [1] and in assay [4] was inactive. The Potency result in assay [9], in assay [3], in assay [6] and in assay [7] was “inactive” in each case. For the same compound, in assay [5], the max response is 2.8%.
`O=Cc1cc2ccccc2o1`: the result in assay [1], in assay [2] and in assay [4] was inactive. Also, the max response in [5] was -1.57%. Besides, the Potency result in assay [6] and in assay [7] was “inactive” throughout.
As to `COc1c2occc2c(OC)c2c(=O)cc(C)oc12`, the compound was called inactive in assay [1], in assay [2] and in assay [4]. For the same compound, the Potency entry in [8], in [6] and in assay [7] was “inactive” each time. The Potency in assay [5] was 9.52 µM (active).
Take `Cc1ccc2c(c1)C(=O)c1ccccc1C2=O`: the outcome in assay [1] and in assay [4] was inactive. Moreover, the Potency entry in [8], in [9], in [3] and in assay [7] was “inactive” in each case. In addition, in assay [5], the max response is 5.01%.
Consider `COC(=O)c1ccccc1C(=O)O`, for which the compound was classed as inactive in [1] and in assay [4]. The Potency result in assay [9], in assay [6] and in assay [7] was “inactive” throughout. In [5], the max response is -0.818%.
Turning to `CNCCS(=O)(=O)O`, the result in assay [1], in assay [2] and in [4] was inactive. Further, the Potency result in [9], in [6] and in assay [7] was “inactive” in each case. In addition, the max response in [5] is 4.21%.
Consider `CCC(C(=O)OCCN1CCOC(c2ccccc2)C1C)c1ccccc1` (stereo not given), for which the compound was classed as inactive in assay [1], in assay [2] and in [4]. In addition, the Potency entry in assay [9], in assay [6] and in assay [7] was “inactive” throughout.
On to `CCC(C)C(=O)OCCc1ccccc1` (stereo not given), for which the result in [1], in assay [2] and in assay [4] was inactive. Also, the Potency entry in assay [3], in [6] and in assay [7] was “inactive” throughout. Also, in [5], the max response was -0.807%.
Regarding `OC1(c2ccc(Cl)cc2)CCNCC1`, the outcome in [1] and in assay [4] was inactive. Moreover, the Potency result in assay [8], in assay [9], in [6] and in [7] was “inactive” throughout. Moreover, the max response in assay [5] was 3.5%.
`O=C(CCCCC(=O)Nc1c(I)cc(I)c(C(=O)O)c1I)Nc1c(I)cc(I)c(C(=O)O)c1I`: the result in assay [1] and in assay [4] was inactive. The Potency entry in assay [9], in [3], in assay [6] and in assay [7] was “inactive” in each case. For the same compound, the max response in [5] is -12.6%.
For `O=[N+]([O-])c1c(Cl)cc(Cl)cc1Cl`, the compound was called inactive in assay [1], in [2] and in [4]. Also, the Potency entry in assay [3] and in [7] was “inactive” throughout. Further, in assay [5], the max response is -1.77%.
In the case of `CC(C)C[C@@H]1[C@H](c2ccccc2)OC(=O)N1CCCN1CCCCCC1`, the compound was called inactive in assay [1], in [2] and in assay [4]. The Potency result in [9], in assay [6] and in assay [7] was “inactive” throughout.
As for `CC12CCC(C1)C(C)(C)C2O` (stereo not given), the compound was classed as inactive in assay [1], in assay [2] and in assay [4]. Also, in assay [3], the Potency entry was “inactive”. For the same compound, the Potency in [7] is 1.95 µM (active).
Regarding `CC(C)OC(=O)OCOP(=O)(CO[C@H](C)Cn1cnc2c(N)ncnc21)OCOC(=O)OC(C)C`, the compound was called inactive in assay [1], in assay [2] and in assay [4]. The Potency result in assay [9], in assay [6] and in [7] was “inactive” throughout. Also, in assay [5], the max response was 2.48%.
On to `CCC(=O)c1c(O)cc(O)cc1O`, for which the compound was called inactive in [1], in assay [2] and in [4]. In addition, the Potency result in assay [8], in assay [3], in [6] and in assay [7] was “inactive” in each case. Further, the max response in assay [5] was 11.1%.
Take `[O]=[Mo](=[O])=[O]`: the activity change, negative = cytotoxicity in assay [1] was 2.84% [at 15.8 µM]. In addition, the cytotoxicity in assay [8] is -18.1% [at 15.8 µM]. Also, the activity change, negative = cytotoxic in assay [2] is -4.78% [at 15.8 µM]. For the same compound, the viability change, negative = cytotoxic in assay [4] was 2.7% [at 15.8 µM]. Also, the activity change in [6] is -37.6% [at 15.8 µM, stronger effect = higher value]. The cytotoxicity increase in assay [7] is -8.07% [at 15.8 µM].
For the compound `C=CCSSCCC`, the outcome in assay [1] and in assay [4] was inactive. Also, the Potency entry in assay [8], in [9], in assay [6] and in [7] was “inactive” in each case.
Consider `CC(=O)OC(C)=O`, for which the result in assay [1], in assay [2] and in assay [4] was inactive. Further, the Potency entry in assay [8], in assay [9], in assay [6] and in assay [7] was “inactive” in each case. Also, in [5], the max response was 9.5%.

The record behind these values is PubChem BioAssay (Tox21).
